Reference: PubChem BioAssay (NCATS)
“And” between values parts separate entries of the source, which are not always exact repeats. Equal values may be shown once. Results filed as inconclusive are left out. A structure can be active in one record and inactive in another. The source made the active and inactive calls. Unless noted, calls come from the whole dose curve; as a rule, active = well fitted curve in either direction with a large enough effect (not every such curve was filed as active); inconclusive = small, poorly fitted or top-dose-only effect, or another doubt; inactive = flat fitted curve, though single readings scatter.

What was measured:
[1] = Cell Viability - BJ (AID 421; calls by dose curve;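 note: potency is the fitted concentration of half-maximal effect; cells exposed to compound for 40 hours at 37 °C before readout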); conditions: BJ fibroblast viability, qHTS
Excerpt: (§1) NIH Chemical Genomics Center [NCGC]
(§2) NIH Molecular Libraries Screening Centers Network [MLSCN]
(§3) National Institutes of Environmental Health Sciences [NIEHS]
(§4) National Toxicology Program [NTP]
We have developed a 1536-well cell-based assay for quantitative high throughput screening (qHTS) against a number of cell lines to determine in vitro cytotoxicity of small molecules. This particular assay uses the BJ cell line from ATCC which is derived from normal human foreskin fibroblasts.
(§5) NCGC Assay Protocol Summary:
(§6) The CellTiter-Glo luminescent cell viability assay (Promega) is a homogeneous method to measure the number of viable cells in culture. The end point readout of this assay is based on quantitation of intracellular ATP, an indicator of metabolic activity, using the luciferase reaction. Luciferase catalyzes the oxidation of beetle Luciferin to oxyluciferin and light in the presence of ATP. The luminescent signal is proportional to amount of ATP present.
(§7) Using the CellTiter-Glo luminescent cell viability assay, the amount of cellular ATP was measured in the BJ cell line with complete culture medium following compound treatment for 40 hours. The assay was performed in opaque white Kalypsys 1536-well plates. In the screen, tamoxifen and doxorubicin were used as positive controls. Library compounds were measured for their ability to cause acute toxicity in the cell line, as reflected by a decrease in intracellular ATP levels, in a concentration-dependent manner. Data were normalized to the controls for basal activity (DMSO only) and 100% inhibition (100 uM tamoxifen). AC50 values were determined from concentration-response data modeled with the standard Hill equation.
qHTS protocol fo CellTiter Glo BJ cellular assay
(§8) [Step] [Parameter] [Value] [Description]
1. Reagent; 5 uL; 1500 BJ cells/well
2. Time; 5 hr; 37 °C incubation
4. Controls; 23 nL; Tamoxifen 0.34 uM to 100 uM & Doxorubicin 0.02 nM to 100 uM
5. Time; 40 hr; 37 °C incubation
6. Reagent; 5 uL; CellTiter Glo reagent
7. Time; 20 min; Room Temperature
8. Detection; Luminescence; Viewlux plate reader
Keywords: cell viability, cytotoxicity, BJ cell line, luminescence, NTPHTS, NTPHTS_NCGC, NIEHS, EPA, DSSTox, MLSMR, MLSCN, NIH Roadmap, qHTS, NCGC

[2] = Cell Viability - Hek293 (AID 427;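 active = compounds whose dose-response curve shows a full or clear partial loss of cell viability, called from curve shape rather than a numeric limit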;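 note: potency is the fitted concentration of half-maximal effect; cells exposed to compound for 40 hours at 37 °C before reading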); conditions: qHTS
Summary of the method: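 AC50 values derive from Hill-modelled concentration-response of ATP-based luminescence, normalized between DMSO-only and 100 uM tamoxifen controls. Cells were exposed in complete culture medium for 40 hr at 37 °C before detection.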

[3] = Cell Viability - HepG2 (AID 433; calls by dose curve;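 note: potency is the fitted concentration of half-maximal effect; potency for ATP loss meaning cytotoxicity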); conditions: qHTS
Summary of the method: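 HepG2 hepatocellular carcinoma cells (1500/well) were treated with compounds for 40 h at 37 °C in complete medium; intracellular ATP was read by CellTiter-Glo luminescence. Data were normalized to DMSO and 100 uM tamoxifen, and AC50 came from Hill fits.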

[4] = Cell Viability - MRC5 (AID 434; calls by dose curve;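 note: potency is the fitted concentration of half-maximal effect; potency reflects cytotoxicity seen as loss of intracellular ATP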); conditions: MRC5 lung fibroblast viability, qHTS
Summary of the method: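 ATP luminescence read-out (CellTiter-Glo, 20 min RT) after 40 hr, 37 °C compound exposure of 1500 MRC5 cells/well. Data normalized to DMSO (basal) and 100 uM tamoxifen (100% inhibition); AC50 from standard Hill equation.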

[5] = Cell Viability - SK-N-SH (AID 435; calls by dose curve;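 note: potency is the fitted concentration of half-maximal effect; compound exposure lasted 40 h at 37 °C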); conditions: SK-N-SH neuroblastoma cell viability qHTS
Summary of the method: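 SK-N-SH human neuroblastoma cells (1500/well) were exposed to compounds in complete medium for 40 h at 37 °C, and intracellular ATP was then measured by CellTiter-Glo luminescence. AC50 was taken from Hill fits, normalized to DMSO and 100 uM tamoxifen.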

[6] = Cell Viability - Jurkat (AID 426;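 active = dose-dependent loss of cell ATP signal giving a full or clear fitted curve, ranked by lower potency value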;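 note: potency is the fitted concentration of half-maximal effect; cells exposed to compound for 40 hours at 37 °C before ATP read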); conditions: qHTS
Excerpt: as §1, §2, §3, §4
We have developed a 1536-well cell-based assay for quantitative high throughput screening (qHTS) against a number of cell lines to determine in vitro cytotoxicity of small molecules. This particular assay uses the Jurkat cell line (Clone E6-1) which is derived from the human T cell leukemia.
as §5, §6
as §7, with “Jurkat” for “BJ”, “Data were normalized to the controls for basal activity (DMSO only) and 100% inhibition (100 uM tamoxifen).” left out
qHTS protocol for CellTiter Glo Jurkat cellular assay
as §8
1. Reagent; 5 uL; 5000 Jurkat cells/well
3. Controls; 23 nL; Tamoxifen 0.34 uM to 100 uM & Doxorubicin 0.02 nM to 100 uM
4. Time; 40 hr; 37 °C incubation
5. Reagent; 5 uL; CellTiter Glo reagent
6. Time; 20 min; Room Temperature
7. Detection; Luminescence; Viewlux plate reader
Keywords: cell viability, cytotoxicity, Jurkat cell line, luminescence, NTPHTS, NTPHTS_NCGC, NIEHS, EPA, DSSTox, MLSMR, MLSCN, NIH Roadmap, qHTS, NCGC

[7] = AP1 Signaling Pathway (AID 357); conditions: ME-180 AP-1-bla reporter, EGF-induced, beta-lactamase ratio, 5 h; series mostly up to 17.2 µM;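 note: ME-180 reporter cells stimulated with EGF at its EC50 level; % is set by controls: 0 for no effect and ±100 for the full control effect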
Summary of the method: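 Cells are seeded overnight, exposed to compound titrations and an EC50 level of EGF for 5 hours at 37 °C, then loaded with CCF4 dye for 2.5 hours. Beta-lactamase activity under the AP-1 element is read as a blue/green ratio.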

[8] = NFAT Signaling Pathway (AID 444); conditions: Jurkat NFAT-bla M1, carbachol, beta-lactamase ratio, 5 h;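 note: carbachol stimulus at about its EC50 of 1 µM final; % is set by controls: 0 for no effect and ±100 for the full control effect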
Summary of the method: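 Jurkat cells with NFAT-driven β-lactamase reporter and co-expressed M1 receptor, stimulated with carbachol (final 1 uM, ~EC50), compound titration, 5 h at 37 °C. CCF4 loaded 1 h at RT; 460/530 nm ratio gave %activity and AC50.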

[9] = Stat Signaling Pathway (AID 446); conditions: ME-180 (cervical carcinoma) SIE beta-lactamase reporter, IL-6 stimulated, 5 h; series mostly up to 17.2 µM;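 note: ME-180 cervical cancer cells given 40 pM IL-6 alongside compound; SIE-controlled beta-lactamase reporter measured as 460/530 nm FRET emission ratio; % is set by controls: 0 for no effect and ±100 for the full control effect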
Summary of the method: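 Overnight-plated ME-180 cells bearing a STAT Inducible Element beta-lactamase reporter; 5 h co-exposure to compound and 40 pM IL-6; values normalized to 300 pM IL-6 and 125 nM JAK inhibitor controls.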

[10] = molecular target: Cytochrome P450 1A2 (Homo sapiens) (UniProt P05177); assay: p450-cyp1a2 (AID 410; calls by dose curve; note: potency is the fitted concentration of half-maximal effect;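 for activity change, negative = inhibition: -100% = full effect of reference inhibitor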); conditions: recombinant CYP1A2, luciferin-ME demethylation, luminescence; series mostly up to 25.6 µM
Sequence of Cytochrome P450 1A2 (Homo sapiens) (P05177 whole entry, looked up): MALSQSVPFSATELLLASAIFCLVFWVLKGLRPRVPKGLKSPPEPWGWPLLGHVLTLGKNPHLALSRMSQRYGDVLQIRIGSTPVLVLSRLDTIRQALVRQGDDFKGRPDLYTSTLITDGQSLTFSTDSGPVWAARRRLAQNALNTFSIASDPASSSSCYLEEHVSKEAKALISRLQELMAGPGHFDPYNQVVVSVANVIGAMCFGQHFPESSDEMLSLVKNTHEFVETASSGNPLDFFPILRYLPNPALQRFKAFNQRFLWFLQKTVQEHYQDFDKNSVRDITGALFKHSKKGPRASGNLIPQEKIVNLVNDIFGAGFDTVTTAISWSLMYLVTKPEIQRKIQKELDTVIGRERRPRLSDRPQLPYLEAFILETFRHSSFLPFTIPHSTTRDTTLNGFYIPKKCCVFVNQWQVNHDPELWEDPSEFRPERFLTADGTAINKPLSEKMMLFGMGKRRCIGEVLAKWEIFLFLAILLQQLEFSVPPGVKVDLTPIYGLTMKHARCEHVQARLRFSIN
Summary of the method: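 20nM CYP1A2, 100uM Luciferin-ME (=Km), 100mM KPO4; cpd 10 min RT; +NADPH regen, 60 min RT; stop/detect 20 min; luminescence. Normalized to furafylline 57 uM = full inhibition.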

CNC(=O)Oc1cccc2ccccc12
inactive: Potency [1] > 92 µM | Potency [2] > 92 µM | Potency [3] > 92 µM | Potency [4] > 92 µM | Potency [5] > 92 µM

C[C@@H]1C[C@@H]([C@H](O)CC2CC(=O)NC(=O)C2)C(=O)[C@@H](C)C1
inactive: Potency [1] > 92 µM | Potency [3] > 92 µM | Potency [4] > 92 µM | Potency [5] > 92 µM
active: Potency [6] 301 nM and 142 nM | Potency [2] 129 nM and 167 nM

CCCCCCCCCCCC[N+](C)(C)CCOc1ccccc1
active: Potency [1] 13.7 µM | Potency [6] 25.2 µM | Potency [2] 29.6 µM | Potency [3] 58.8 µM | Potency [4] 14.5 µM | Potency [5] 24.5 µM

COc1ccc(CN2CCNCC2)c(OC)c1OC
inactive: outcome [7] | activity change, negative = inhibition ([8]; at 17.2 µM (top of the series)) -8.2% | outcome [9]

COC(=O)C1=CCCN(C)C1
inactive: outcome [7] | Potency [10] | outcome [9]

Oc1c(Br)cc(Br)cc1Br
inactive: Potency [1] > 92 µM | Potency [2] > 92 µM | Potency [3] > 92 µM | Potency [4] > 92 µM | Potency [5] > 92 µM

Oc1ccc2[nH]cc(CCCCN3CC=C(c4ccccc4)CC3)c2c1
active: Potency [10] 31.6 µM

COc1ccc(C(=O)N2CCCC2=O)cc1
inactive: outcome [7] | activity change, negative = inhibition ([8]; at 17.2 µM (top of the series)) -27.3% | activity change, negative = inhibition ([8]; at 38 µM (top of the series)) 11.8% | outcome [9]

O=C(CCCN1CCC(n2c(=O)[nH]c3ccccc32)CC1)c1ccc(F)cc1
inactive: outcome [7] | Potency [10] | outcome [9]

CC(C)[N+](C)(CCC(C(N)=O)(c1ccccc1)c1ccccc1)C(C)C
inactive: outcome [7] | Potency [10] | outcome [9]

COP(=O)(OC)C(O)C(Cl)(Cl)Cl (centres undefined)
inactive: outcome [7] | outcome [9]

CCC(=O)O[C@H]1CC[C@H]2[C@@H]3CCC4=CC(=O)CC[C@]4(C)[C@H]3CC[C@]12C
inactive: outcome [7] | Potency [10] | outcome [9]

OC(c1ccccc1)(c1ccccc1)C1CCNCC1
inactive: outcome [7] | Potency [10] | outcome [9]

Clc1ccc(CSC(Cn2ccnc2)c2ccc(Cl)cc2Cl)cc1 (centres undefined)
inactive: outcome [7]

O=C(CCl)c1ccc(Cl)cc1Cl
active: Potency [1] 47.1 µM | Potency [6] 0.345 µM | Potency [3] 47.9 µM | Potency [5] 9.56 µM

CN(C)C(=S)SSC(=S)N(C)C
active: Potency [6] 12.5 µM | Potency [2] 14.5 µM | Potency [3] 66.9 µM | Potency [4] 13.2 µM | Potency [5] 8.36 µM

C[C@H](N)[C@H](O)c1ccc(O)c(O)c1
inactive: outcome [7] | Potency [10] | activity change, negative = inhibition ([8]; at 17.2 µM (top of the series)) -6.73% | activity change, negative = inhibition ([8]; at 38 µM (top of the series)) 1.06% | outcome [9]

CCCCCCCCC(=O)NCc1ccc(O)c(OC)c1
inactive: outcome [7] | activity change, negative = inhibition ([8]; at 38 µM (top of the series)) 6.44% | outcome [9]
active: Potency [10] 12.6 µM

CN1[C@@H]2CC[C@H]1CC(OC(=O)c1cc(Cl)cc(Cl)c1)C2 (some centres undefined)
inactive: outcome [7] | Potency [10] | outcome [9]

O=C(O)c1nn(Cc2ccc(Cl)cc2Cl)c2ccccc12
inactive: outcome [7] | Potency [10] | activity change, negative = inhibition ([8]; at 38 µM (top of the series)) -9.69%

C[N+]1(C)[C@@H]2CC[C@H]1CC(OC(=O)C(CO)c1ccccc1)C2 (some centres undefined)
active: activity change, negative = inhibition ([8]; at 17.2 µM (top of the series)) -95.4% and -94.2%
inactive: outcome [7] | outcome [9]

COP(=O)(OC)OC=C(Cl)Cl
30.9 µM (active) and > 92 µM (inactive): Potency [4]
inactive: Potency [1] > 92 µM | Potency [6] > 92 µM | Potency [2] > 92 µM | Potency [3] > 92 µM | Potency [5] > 92 µM

CC[n+]1c(-c2ccccc2)c2cc(N)ccc2c2ccc(N)cc21
active: Potency [6] 26.8 µM
inactive: Potency [4] > 92 µM | Potency [5] > 92 µM

NC(=O)CN1CCCC1=O
inactive: outcome [7] | Potency [10] | activity change, negative = inhibition ([8]; at 17.2 µM (top of the series)) -0.917% | activity change, negative = inhibition ([8]; at 38 µM (top of the series)) 1.7% | outcome [9]

c1ccc2nc(N3CCNCC3)ccc2c1
active: Potency [10] 1.58 µM and 1.26 µM and 251 nM
inactive: outcome [7] | activity change, negative = inhibition ([8]; at 17.2 µM (top of the series)) -7.47% | activity change, negative = inhibition ([8]; at 38 µM (top of the series)) -5.87% | outcome [9]
